For orientation: inhibition means the relative decrease from the control value, in per cent.

Results on 70 molecules are retold here after PubChem BioAssay.

For assay [1], the target named is Nuclear receptor coactivator 1 (Homo sapiens) (UniProt Q15788). The experiment in a line: NCOA1 GAL4-fusion reporter inhibition – cell-based, luminescence, quadruplicate, confirmation (AID 588820;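 active = mean inhibition above 46.68%, the untreated control wells mean plus 3 SD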;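 also: 0% = DMSO wells and 100% = gossypol 36 µM treated wells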). Conditions: HEK293 GAL4-SRC1 luciferase reporter, at 3.6 µM, stronger effect = higher value. (In general: Reporter assays use an easily measured gene product as a stand-in for the process of interest.)
Sequence of Nuclear receptor coactivator 1 (Homo sapiens) (Q15788 whole entry, looked up, the tested form may be a part): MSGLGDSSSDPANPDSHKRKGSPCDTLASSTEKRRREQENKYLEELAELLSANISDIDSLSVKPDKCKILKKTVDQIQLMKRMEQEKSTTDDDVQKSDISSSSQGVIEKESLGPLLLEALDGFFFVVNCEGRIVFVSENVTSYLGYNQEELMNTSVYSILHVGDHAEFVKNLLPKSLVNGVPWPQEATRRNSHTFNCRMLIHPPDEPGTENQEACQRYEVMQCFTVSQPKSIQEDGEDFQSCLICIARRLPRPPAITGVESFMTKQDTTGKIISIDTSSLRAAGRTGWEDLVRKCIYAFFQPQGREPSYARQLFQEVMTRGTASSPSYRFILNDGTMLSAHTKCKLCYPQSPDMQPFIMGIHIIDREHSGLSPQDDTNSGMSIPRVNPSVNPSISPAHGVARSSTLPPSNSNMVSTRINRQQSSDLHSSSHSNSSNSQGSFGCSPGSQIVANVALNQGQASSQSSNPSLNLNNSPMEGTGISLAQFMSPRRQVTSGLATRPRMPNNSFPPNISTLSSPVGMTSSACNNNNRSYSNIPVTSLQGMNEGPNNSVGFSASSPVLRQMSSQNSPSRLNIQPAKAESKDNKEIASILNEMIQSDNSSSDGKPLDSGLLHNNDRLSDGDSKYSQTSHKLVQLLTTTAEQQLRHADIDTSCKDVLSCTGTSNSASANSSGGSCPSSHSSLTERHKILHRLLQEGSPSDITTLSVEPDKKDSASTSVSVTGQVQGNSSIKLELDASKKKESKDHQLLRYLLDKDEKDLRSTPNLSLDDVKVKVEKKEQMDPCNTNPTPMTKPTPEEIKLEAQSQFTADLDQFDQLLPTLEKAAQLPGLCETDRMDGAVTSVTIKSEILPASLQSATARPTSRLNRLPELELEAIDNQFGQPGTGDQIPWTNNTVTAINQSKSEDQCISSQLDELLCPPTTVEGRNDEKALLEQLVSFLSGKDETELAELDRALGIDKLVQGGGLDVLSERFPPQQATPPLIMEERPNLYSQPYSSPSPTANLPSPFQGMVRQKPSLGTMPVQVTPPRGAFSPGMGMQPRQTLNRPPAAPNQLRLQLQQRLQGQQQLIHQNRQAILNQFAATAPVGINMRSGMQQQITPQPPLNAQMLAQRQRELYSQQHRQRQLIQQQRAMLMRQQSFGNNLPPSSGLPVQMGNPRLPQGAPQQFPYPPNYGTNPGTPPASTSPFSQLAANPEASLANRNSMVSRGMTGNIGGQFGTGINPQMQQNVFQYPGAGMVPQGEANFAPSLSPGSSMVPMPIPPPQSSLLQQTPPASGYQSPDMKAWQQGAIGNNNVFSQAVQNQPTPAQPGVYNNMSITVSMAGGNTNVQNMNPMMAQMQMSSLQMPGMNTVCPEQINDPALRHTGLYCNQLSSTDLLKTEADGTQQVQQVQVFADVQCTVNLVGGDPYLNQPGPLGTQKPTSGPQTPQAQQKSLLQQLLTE

Assay [2] can be described thus: repression of VP16-driven luciferase reporter – cell-based, luminescence, high throughput, counter-screen for SRC1 inhibitor project (AID 588824). The settings on record: cell-based VP16 transactivation luciferase luminescence; at 3.6 µM; stronger effect = higher value.

Values without a mark were called inactive. Activity calls are given as the source filed them. Rule as the data show it, unless noted: active = inhibition above about 25%; inactive = the rest.

Take `Cc1oc(C(C)(C)C)cc1C(=O)N1CCN(c2ccc(C(F)(F)F)cn2)CC1`: the inhibition in assay [1] is 0.89%; in assay [2], 15.2%.
Taken in the same sequence, the figures for `COc1cc2c(cc1OC)CN(C(=O)c1cc(S(=O)(=O)N3CCOCC3)ccc1C)CC2` were 1.45% and 7.41%.
For `Cc1ccc(O)c(Nc2ncnc3ccc([N+](=O)[O-])cc23)c1` the same measures were 17.6% and 23.6%.
Taken in the same sequence, the figures for `CCOCCOC(=O)c1[nH]c2c(c1C)C(=O)CC(c1cc(OC)c(OC)c(OC)c1)C2` (stereo not given) were -15.9% and 13.5%.
For the molecule `CCOC(=O)N1CCN(Cc2nc(Cc3cccc(C(F)(F)F)c3)no2)CC1`, the inhibition in assay [1] was -24.9%; in assay [2] it was -12.2%.
For `CC(C)Oc1ccc(C(=O)Nc2nc3ccccc3[nH]2)cc1` the same measures were -74.9% and -39.4%.
Take `CC1(c2ccccc2)NC(=O)N(CC(=O)Nc2cc3c(cc2Br)OCCO3)C1=O` (stereo not given): the inhibition was -11.8% in assay [1] and -6.44% in assay [2].
For `COc1ccc(-c2cn[nH]c2C)cc1` the same measures were -12% and 5.39%.
For `O=C(CSc1nc(C2CC2)nc2ccccc12)Nc1cccc(O)c1` the same measures were -0.77% and 1.43%.
Taken in the same sequence, the figures for `Cc1cc(C(=O)OCC(=O)N2CC(C)OC(C)C2)c(C)n1-c1ccccc1` (stereo not given) were -17% and -1.93%.
`O=C1/C(=N\S(=O)(=O)c2cccs2)C([n+]2ccccc2)=C([O-])c2ccccc21`: the inhibition in assay [1] is -4.31%; in assay [2], 6.99%.
For `COc1ccc(Cl)cc1NC(=O)CN(C)C(=O)c1ccc(COc2ccccc2)cc1` the same measures were -31.4% and -12.9%.
Taken in the same sequence, the figures for `O=C(c1ccccc1)C1CCN(C(=O)c2ccc(Cl)cc2)CC1` were 7.58% and 5.47%.
For `OC[C@@H]1CN(Cc2ccc(-c3ccccc3)cc2)C[C@H](n2cnc3c(NCc4ccncc4)ncnc32)O1` the same measures were 10.1% and 28.9% (active).
As for `Cc1cc(C)cc(NS(=O)(=O)c2ccc3[nH]c(=O)ccc3c2)c1`, the inhibition in assay [1] is -17.7%; in assay [2], -3.07%.
`CN(C1CCCCC1)S(=O)(=O)c1ccc(NC(=O)C2CCCCC2)cc1`: the results for the inhibition in assay [1] and in assay [2] were -0.79% and 11%, respectively.
Taken in the same sequence, the figures for `CN(C)S(=O)(=O)c1ccc(Cl)c(NC(=O)CN2C(=O)NC(C)(C3CC3)C2=O)c1` (stereo not given) were -2.39% and -2.88%.
Taken in the same sequence, the figures for `COCCn1c(C)cc(/C=C2/NC(=O)N(c3cccc(Cl)c3)C2=O)c1C` were -34.5% and -40.5%.
Consider `CC(=O)Nc1ccc(NC(=O)C(C)OC(=O)CCSc2ccccc2Cl)cc1` (stereo not given), for which the inhibition in assay [1] was -6.34%; in assay [2], 4.67%.
For `COc1cc(-c2cnc3c(NC(C)=O)cc(-c4ccc(N5CCN(C)CC5)cc4)cn23)cc(OC)c1OC` the same measures were -17.8% and -18.2%.
Turning to `Cc1nc(N)c(C#N)c(-c2cccnc2)c1C`, the inhibition is 46.4% in assay [1] and 26.5% (active) in assay [2].
`Cc1cccc(C(=O)OCC(=O)NNC(=O)c2cccs2)c1O`: the inhibition in assay [1] is -18.5%; in assay [2] it was -2.62%.
Turning to `CC(C)(C)c1ccc(-n2ncc3c2CCCC3NC(=O)CN2CCOC2=O)cc1` (stereo not given), the inhibition in assay [1] was -6.1%; in assay [2], 7.65%.
Taken in the same sequence, the figures for `Cc1cccc(N2CCN(S(=O)(=O)c3cc(-c4cc(C)no4)ccc3C)CC2C)c1` (stereo not given) were -10.5% and 33.8% (active).
Turning to `COc1cccc(OCCn2cc(C(C)=O)c3ccccc32)c1`, the inhibition is 10.7% in assay [1] and 30.8% (active) in assay [2].
As to `Cc1ccc(C2/C(=C(\O)c3ccc4c(c3)OCCO4)C(=O)C(=O)N2Cc2cccnc2)cc1` (stereo not given), the inhibition in assay [1] is -15.5%; in assay [2] it was -9.56%.
For `CCOc1ccc(CCNC(=O)CSCc2ccc(C)cc2)cc1OCC` the same measures were -18.5% and -1.5%.
For `Cc1ccc(S(=O)(=O)N(C)c2ccc(C(=O)N3CCN(Cc4ccc5c(c4)OCO5)CC3)cc2)cc1` the same measures were 9.2% and 30% (active).
In the case of `CCN(CC)CCNc1nc2cc(OC)c(OC)cc2c2nc(-c3ccccc3)nn12`, the inhibition was 9.19% in assay [1] and 33.3% (active) in assay [2].
Taken in the same sequence, the figures for `COc1cccc(N2CC(NS(=O)(=O)c3cccnc3)CC2=O)c1` (stereo not given) were -40.7% and -8.11%.
For `O=C(O)CN1C(=O)/C(=C\c2ccccc2OCc2ccc(Cl)cc2Cl)SC1=S` the same measures were 32% and -7.27%.
Take `C=CCn1c(Oc2ccccc2F)nc2c1c(=O)n(C)c(=O)n2C`: the inhibition is 46.6% in assay [1] and 23.6% in assay [2].
As to `Cc1sc2ncn3ncnc3c2c1C`, the inhibition was 37.9% in assay [1] and 27.7% (active) in assay [2].
With `CS(=O)(=O)c1ccc(C(=O)OCC(=O)NC(=O)Cc2ccccc2)cc1`, the results for the inhibition in assay [1] and in assay [2] were -5.88% and -3.13%, respectively.
For `COc1ccc2cc3c(N)nn(C(=O)c4cccc([N+](=O)[O-])c4)c3nc2c1` the same measures were 51.3% (active) and 36.1% (active).
For `c1cncc(CNC2CCCc3ccccc32)c1` (stereo not given) the same measures were 0.67% and -8.78%.
Consider `CC(=O)Nc1cccc(C(=O)Nc2ccc(S(=O)(=O)NC3=NCCCCC3)cc2)c1`, for which the inhibition in assay [1] is -23%; in assay [2], -8.18%.
For `CC(=O)N1CCc2c(sc(NC(=O)C3CCCN3S(=O)(=O)c3cccs3)c2C(N)=O)C1` (stereo not given), the inhibition in assay [1] was 4.87%; in assay [2] it was -1.35%.
Taken in the same sequence, the figures for `O=C(NC1CC(=O)N(c2ccccc2)C1)C1CC1` (stereo not given) were -3.45% and -9.3%.
Regarding `Cc1sc2ncnc(N3CCN(C(=O)c4ccco4)CC3)c2c1C`, the results for the inhibition in assay [1] and in assay [2] were -0.07% and 7.79%, respectively.
For `N#Cc1cc2ccncc2c2ccccc12` the same measures were 30.8% and 16.7%.
`COc1ccc2sc3c(=O)[nH]c4ccccc4c3c2c1`: the inhibition in assay [1] was 55% (active); in assay [2], 41.4% (active).
On to `CCN(CC)S(=O)(=O)c1cccc(C(=O)OCC(=O)Nc2ccc3c(c2)c2ccccc2n3CC)c1`, for which the figures for the inhibition in assay [1] and in assay [2] were -11.9% and 24.3%, respectively.
For `O=C(CSc1nc2[nH]ncc2c(=O)[nH]1)N1CCCCC1` the same measures were -8.66% and -6.86%.
For `Cc1csc(N=Cc2ccc([N+](=O)[O-])o2)n1`, the figures for the inhibition in assay [1] and in assay [2] were 30.6% and 32.2% (active), respectively.
As to `Cc1cc(NC(=O)CN2CCN(S(=O)(=O)c3ccc4ccccc4c3)CC2)no1`, the results for the inhibition in assay [1] and in assay [2] were -3.08% and -1.04%, respectively.
For `Cn1ncc(Cl)c1C(=O)NCc1cc(C(C)(C)C)n[nH]1`, the inhibition in assay [1] is -8.52%; in assay [2], -4.25%.
For `CC1CC(C)CN(c2ncc3c(n2)CC(c2ccc(Cl)cc2)CC3=O)C1` (stereo not given) the same measures were -7.75% and 3.59%.
On to `COc1ccccc1CN(Cc1nc2ccccc2c(=O)[nH]1)S(=O)(=O)c1ccc2ccccc2c1`, for which the results for the inhibition in assay [1] and in assay [2] were -20.3% and -11.3%, respectively.
For the molecule `O=C1NC[C@H](c2ccccc2)OC(=O)[C@@H](Cc2ccc(F)cc2)C/C=C\C[C@H]1CC(=O)N(CCO)Cc1ccccc1`, the inhibition in assay [1] was -35%; in assay [2], -0.29%.
Taken in the same sequence, the figures for `COc1ccc(NC(=O)NNC(=O)COc2ccc3ccccc3c2)cc1OC` were 14% and 8.08%.
For `CCN(C(=O)C(C)OC(=O)CCCNC(=O)c1ccc(Cl)cc1)c1ccccc1` (stereo not given) the same measures were -2.16% and -2.69%.
Taken in the same sequence, the figures for `O=C(CN1C(=O)CCC1=O)Nc1ccc(S(=O)(=O)N2CCOCC2)cc1` were -20.2% and 4.05%.
For the molecule `COc1ccc(CC(=O)Nc2ccc3c(c2)CCC3)cc1OC`, the inhibition was 10.1% in assay [1] and 2.91% in assay [2].
`CC(=O)c1cn(CC(=O)Nc2cccc(C)c2C)c2ccccc12`: the figures for the inhibition in assay [1] and in assay [2] were -15.8% and 13%, respectively.
Regarding `Cc1cccc(NC(=O)C2CCN(S(=O)(=O)c3ccc4c(c3)OCCCO4)CC2)n1`, the inhibition was -23.6% in assay [1] and 17.2% in assay [2].
For `COc1cc2c(cc1NC(=O)/C=C/c1cc(OC)c(OC)c(OC)c1)oc1ccccc12` the same measures were 3.29% and -2.37%.
For `Cc1cc(-c2ccc(F)cc2)n2ncc(-c3ccccc3)c2n1` the same measures were -87.3% and -34.6%.
As for `COc1ccc(Cc2nnc(SCC(=O)Nc3ccc(C)c(Cl)c3)[nH]c2=O)cc1`, the figures for the inhibition in assay [1] and in assay [2] were 6.82% and 7.22%, respectively.
For `O=C(N/N=C/c1coc2ccc(Cl)cc2c1=O)c1ccc(O)cc1` the same measures were 18.6% and 17.8%.
Regarding `CN1OC[C@@H]2CN(C(=S)NCCc3ccccc3)[C@H](c3ccc(-n4ccnc4)cc3)C[C@@H]21`, the inhibition in assay [1] is -1.96%; in assay [2], -0.23%.
Taken in the same sequence, the figures for `Cn1cc(S(=O)(=O)Nc2ccc(OC(F)(F)F)cc2)c(=O)n(C)c1=O` were 6.39% and -5.51%.
As to `CCn1c(=O)n(CC)c2cc(N3CCCC3)c(NC(=O)c3ccccc3OC)cc21`, the inhibition in assay [1] is -13.7%; in assay [2], -7.42%.
Regarding `COc1ccc([C@H]2CC(=O)C=C(c3ccnc4ccc(Cl)cc34)C2)cc1`, the results for the inhibition in assay [1] and in assay [2] were 2.04% and 29.2% (active), respectively.
Taken in the same sequence, the figures for `COc1cccc(C(c2c(NC(=O)c3ccco3)sc(C)c2C)N2CCOCC2)c1` (stereo not given) were -6.24% and -1.54%.
For `CC(=O)OCC1OC(n2cc(F)c(=O)[nH]c2=O)C(OC(C)=O)C1OC(C)=O` (stereo not given) the same measures were 5.02% and 22.9%.
Taken in the same sequence, the figures for `CCCc1cc(=O)oc2cc(O[C@@H]3O[C@H](CO)[C@@H](O)[C@H](O)[C@H]3O)ccc12` were -9.52% and -11.7%.
Take `COc1ccc(NC(=O)c2ccccc2Cl)cc1NC(=O)CN1CCOCC1`: the figures for the inhibition in assay [1] and in assay [2] were -11.8% and -7.93%, respectively.
On to `Cc1cc(=O)oc2cc(OCc3ccc(C(=O)N4CCN(c5ccc([N+](=O)[O-])cc5)CC4)cc3)ccc12`, for which the inhibition in assay [1] is 10.5%; in assay [2], -3.02%.
In the case of `COc1ccc(S(=O)(=O)N2CCCCCC2)cc1C(=O)N(C)CCOc1ccccc1`, the inhibition is 5.04% in assay [1] and -8.6% in assay [2].
